Some of the results follow. Results filed as inconclusive are left out. Calls of active or inactive are those of the source. Calls follow the shape of the dose curve; as a rule, active = well fitted inhibition curve with a large enough effect; inconclusive = small, poorly fitted or top-dose-only effect; inactive = no such curve, though single readings can be large or run the other way.
Each compound was assayed against 4'-phosphopantetheinyl transferase Sfp (Bacillus subtilis (strain 168)) (UniProt P39135) (assay: qHTS Assay for Inhibitors of Bacillus subtilis Sfp phosphopantetheinyl transferase (PPTase): SAR Round 2). Conditions: purified Sfp enzyme, PPTase activity.
Source text: The covalent attachment of a phosphopantetheinyl (4'-PP) arm to a variety of synthases and other proteins is a key posttranslational protein modification. The 4'-PP is installed on the proteins post-translationally from coenzyme A (CoA) on a conserved serine residue by action of phosphopantetheinyl transferase (PPTase) enzymes. Phosphopantetheinylation is essential for synthase activity, and removal of the PPTase gene precludes natural product synthesis in microorganisms, or in the case of fatty acid biosynthesis, renders the organism unviable. PPTase enzymes belong to a distinct structural superfamily. Within bacteria, these enzymes are grouped into two classes based upon primary structure, the AcpS-Type and Sfp-Type PPTases.
Sfp-type PPTases, corresponding to an activator of surfactin production in Bacillus subtilis, are responsible for modifying type I polyketide and nonribosomal peptide synthases of prokaryotes. Sfp-type PPTases are responsible for the activation of a variety of pathogen-associated virulence factors. Among these compounds are toxins such as mycolactone from Mycobacterium ulcerans, siderophores such as vibriobactin from Vibrio cholerae or mycobactin from Mycobacterium tuberculosis, as well as the mycolic acids which form the waxy cell wall of Mycobacteria. The biosyntheses of these natural products are considered attractive targets for drug design.
In search of small molecule Sfp-PPTase inhibitors, a fluorescence quenching assay was developed for detection of Bacillus subtilis Sfp-PPTase enzymatic activity in a miniaturized high-throughput format. The consensus ybbr acceptor peptide […] was N-terminally labeled with Black Hole Quencher-2 (BHQ-2) and used in combination with rhodamine-labeled coenzyme A as a co-substrate.
Inhibition of Sfp-PPTase was detected by recording the fluorescence intensity change over a 30-minute reaction period at a 525 nm excitation and 598 nm emission. Reagents were supplied by Michael Burkart and Timothy Foley, University of California at San Diego.
NIH Chemical Genomics Center [NCGC]
NIH Molecular Libraries Probe Centers Network [MLPCN]
Assay Submitter (PI): Michale Burkart, University of California, San Diego
Assay Buffer: 50 mM Hepes-Na pH 7.6, 10 mM MgCl2, 0.01% Nonidet P-40, and 0.01% BSA.
3 uL of Sfp-PPTase enzyme (final concentration 15 nM) and 1 uL of substrate mixture (final concentration for rhodamine-CoA and BHQ-2-YbbR 5 uM and 12.5 uM, respectively) dispensed in columns 1, 2, 5 - 48. Columns 1 and 2 used to generate neutral control (uninhibited reaction)
Three uL of reagents, consisting of buffer (in columns 3 and 4 as negative control) and Sfp-PPTase (in columns 1, 2, 5 - 48) were dispensed into 1,536-well Greiner black solid bottom plate. Compounds (23 nL) were transferred via Kalypsys pintool equipped with 1,536-pin array. The plate was incubated for 15 min at room temperature, followed by the addition of 1 uL substrate to start the reaction. The plate was then centrifuged at 1000 rpm for 15 seconds, and the fluorescence intensity recorded on a ViewLux High-throughput CCD imager (Perkin-Elmer) using standard BODIPY optics (525 nm excitation and 598 nm emission). The plate was then incubated for 30 minutes, and a second read on the ViewLux was performed. The fluorescence intensity difference over the 30-minute period was used to calculate the respective reaction rate for each well.

Potency, active:
Cc1cc(C)nc(NC(=S)N2CCN(c3ccc(Cl)cc3F)CC2)c1 0.91 µM
Cc1cc(C)nc(NC(=S)N2CCN(c3ccc(Cl)cc3C(F)(F)F)CC2)c1 0.58 µM
COc1cccc(NC(=S)N2CCN(c3ccccc3C(F)(F)F)CC2)n1 3.24 µM
Cc1cc(C)nc(NC(=S)N2CCN(c3cccc(C(F)(F)F)c3)CC2)c1 0.51 µM
Cc1cc(C)nc(NC(=S)N2CCN(c3ccc4nonc4c3)CC2)c1 6.46 µM
Cc1cc(C)nc(NC(=S)N2CCN(c3cccc(C#N)c3)CC2)c1 1.62 µM
Cc1ccc(N2CCN(C(=S)Nc3cc(C)ccn3)CC2)cc1 5.13 µM
COc1ccnc(NC(=S)N2CCN(c3ncc(C(F)(F)F)cc3Cl)CC2)c1 0.29 µM
